This is an account of results in PubChem BioAssay.

Experiment [1] in a line: compounds altering Cy5-DNA-NS3h complex signal – biochemical, LOPAC1280, artefact control for HCV NS3 helicase inhibitor project (AID 687037). To be noted: Cy5-DNA-NS3h complex fluorescence interference counterscreen. In general terms: A counterscreen serves to expose hits that act by an unwanted route or on another target.
Experiment [2] is described as follows: Wnt pathway potentiators raising nuclear beta-catenin – imaging, WNT3A-conditioned medium, mouse C2C12, NPC library, primary screen (AID 1117326; in the data active means nuclear beta-catenin stimulation mostly above about 4.2%, no sharp cut-off; inactive means mostly below about 10%). To be noted: stronger effect = higher value.
Experiment [3] is described as follows: growth inhibition of GSK3B-pretreated HCT116 cells – cell-based, CellTiter-Glo, 0.2 to 20 µM (AID 1117336;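 active means compounds lowering colon cancer cell viability after pretreatment blocking the GSK3B kinase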). The settings on record: HCT116 viability after GSK3B inhibitor, at 20 µM, stronger effect = higher value. A general note: ATP-based viability assays read luminescence as a measure of living cells.
Experiment [4] can be described thus: HCT116 colon cancer cell growth inhibition, primary screen, CellTiter-Glo luminescence, NPC library (AID 1117342;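 active means compounds that lower survival of HCT116 colon cancer cells in the luminescence readout, no numeric limit stated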). To be noted: at 20 µM (top of the series).
Experiment [5] can be described thus: reduced SW480 viability measured with CellTiter-Glo, NPC library, primary (AID 1117343;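 active means compounds that lower viability of the colon cancer cells in the luminescence readout, with no numeric limit stated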). To be noted: CellTiter-Glo luminescence; at 20 µM (top of the series) unless noted.
Experiment [6] in a line: NPC library primary testing for decreased DLD-1 cell viability via CellTiter-Glo (AID 1117346;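 active means compounds that lower survival of DLD-1 colon cancer cells in the luminescence readout, no cutoff given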). To be noted: DLD-1 viability, CellTiter-Glo luminescence; at 20 µM (top of the series).
Experiment [7] has as its target 6-phosphogluconate dehydrogenase, decarboxylating (Homo sapiens) (UniProt P52209). Briefly: inhibition of human phosphogluconate dehydrogenase – biochemical, recombinant enzyme, NADPH absorbance, primary screen (AID 1159550;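 active means at least 20% inhibition of 6-phosphogluconate dehydrogenase activity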). To be noted: recombinant 6PGD, NADPH absorbance 341 nm; at 10 µM; stronger effect = higher value.
Experiment [8] in a line: EMT-state selective cytotoxicity in co-culture – imaging, PC-3E GFP, TEM4-18 mCherry, primary screen (AID 1345086;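 active means compounds killing one labelled cell type while sparing the other, by normalised counts and ratio limits, not self-fluorescent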;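 on all read-outs here: cells exposed to compound for 72 h before imaging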;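 on red/green cell ratio (normalised): normalised mesenchymal count divided by normalised epithelial count so high means epithelial killing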). To be noted: PC-3E GFP / TEM4-18 mCherry co-culture, imaging cell counts, at 1 µM; for red/green cell ratio (normalised): actives lie on both sides, counts scaled to control wells, 1 = unselective.
Experiment [9] can be described thus: viability loss with induced miR-34 in A549 – imaging, A549 dox-inducible miR-34, nuclei and caspase counts, primary screen (AID 1347080;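 active means compounds whose cell count with miR-34 switched on is under 0.7 times the count with it off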). The settings on record: A549 miR-34 inducible, Hoechst nuclei count, 48 h.
The nature of experiment [10]: blockers of cellular phospholipid synthesis – cell-based, LOPAC library, screen 4, primary screen (AID 1347384). To be noted: animal cells, phospholipid biosynthesis inhibition screen; at 10 µM.
The target in experiment [11] is NAD(+) hydrolase SARM1 (Homo sapiens) (UniProt Q6SZW1). As to the kind of experiment: blocking NAD cleavage by SARM1 SAM-TIR – cell lysate, NAD-Glo luminescence (AID 1508614;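 active means compound whose remaining NAD level is above about 45 nM, limit read from the data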). To be noted: SAM-TIR HEK293T lysate NADase, at 1 µM, stronger effect = higher value.
For experiment [12], the target named is Mitogen-activated protein kinase 7 (Homo sapiens) (UniProt Q13164). Briefly: Gal4-ERK5 driven luciferase induction – cell-based, HTS, primary screen (AID 1508626;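 active means luciferase signal above three times the same-plate solvent-only control wells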;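 further: luciferase driven by Gal4-ERK5 fusion binding five Gal4 sites before minimal TATA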). The settings on record: HeLa Gal4-ERK5 transactivation, 18 h, at 5 µM, stronger effect = higher value.
A short description of experiment [13]: galactose survival enhancers in mitochondrial complex I cybrids – cell-based, galactose medium, ATP luminescence, primary screen (AID 1645843;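 active means z-score of at least 1.8 in each of two replicates, scored against plate mean and spread of sample wells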;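 further: positive z means more ATP and so rescue of galactose-driven cybrid death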). The settings on record: complex I mutant cybrid cells, 72 h, stronger effect = higher value.
Experiment [14] in a line: compounds altering viability of human ES cells (AID 493140).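 Further: cells exposed to compounds for four days before counting.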 The settings on record: human embryonic stem cell survival screen; stronger effect = higher value.
Experiment [15] in a line: stimulators of insulin release from INS-1E, primary screen, cell-based, 5 mM glucose, NPC library (AID 1117329;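 active means compound raises insulin release from rat beta cells at 5 mM glucose, no numeric limit stated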). To be noted: rat INS-1E insulin secretion, at 10 µM, stronger effect = higher value.
A short description of experiment [16]: inhibition of endothelial tube formation, primary screen, imaging, VEGF stimulated, CD31 staining, tube area, NPC library (AID 1117340;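 active means compound that reduces growth-factor-driven endothelial tube area in a mixed cell culture, no cutoff stated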). The settings on record: VEGF-stimulated ADSC/ECFC co-culture, at 10 µM, stronger effect = higher value.
Experiment [17] in a line: GLP1 release stimulators, primary, NCI-H716, NPC library (AID 1117341;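 active means compound raises GLP1 secretion from the human gut endocrine cells, with no numeric limit stated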). To be noted: NCI-H716 cells, at 10 µM, stronger effect = higher value.
Experiment [18] is described as follows: modulation of C. elegans fzo-1 (AID 1259413).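 Further: fzo-1 mutant C. elegans worms in liquid wells.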 To be noted: C. elegans fzo-1 modulator screen, mean read-out; stronger effect = higher value.
Experiment [19] can be described thus: MELAS cybrid and Rieske KO viability enhancers – cell-based, MELAS cybrids, Rieske KO mouse fibroblasts, CellTiter-Glo, primary screen (AID 1508586;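 active means mean z-score across replicates of 1.96 or higher in either the MELAS or the Rieske mutant cell line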;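 further: z relative to plate mean and SD of compound and empty wells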). The settings on record: low glucose.
Where [20] appears, read: measured here: epithelial PC-3E GFP cell survival.
Setting [21] is: measured here: mesenchymal TEM4-18 mCherry cell survival.
Where [22] appears, read: stronger effect = lower value, cell number ratio, induced over uninduced.
The mark [23] stands for this setting: measured here: relative caspase fold change +Dox/-Dox.
Where [24] appears, read: measured here: total cells with miR-34 induction, stronger effect = lower value.
Where [25] appears, read: measured here: total cells without miR-34 induction.
Where [26] appears, read: MELAS cybrid survival, CellTiter-Glo 48 h, stronger effect = higher value.
Setting [27] is: Rieske KO mouse fibroblast survival, CellTiter-Glo 72 h.

Where “and” joins values, the source holds several entries; their conditions need not be identical. Identical values can stand only once. Calls of active or inactive are those of the source. Unless noted, how the calls were made is not given here.

Chain of Mitogen-activated protein kinase 7 (Homo sapiens) (Q13164 whole entry, looked up, the tested form may be a part): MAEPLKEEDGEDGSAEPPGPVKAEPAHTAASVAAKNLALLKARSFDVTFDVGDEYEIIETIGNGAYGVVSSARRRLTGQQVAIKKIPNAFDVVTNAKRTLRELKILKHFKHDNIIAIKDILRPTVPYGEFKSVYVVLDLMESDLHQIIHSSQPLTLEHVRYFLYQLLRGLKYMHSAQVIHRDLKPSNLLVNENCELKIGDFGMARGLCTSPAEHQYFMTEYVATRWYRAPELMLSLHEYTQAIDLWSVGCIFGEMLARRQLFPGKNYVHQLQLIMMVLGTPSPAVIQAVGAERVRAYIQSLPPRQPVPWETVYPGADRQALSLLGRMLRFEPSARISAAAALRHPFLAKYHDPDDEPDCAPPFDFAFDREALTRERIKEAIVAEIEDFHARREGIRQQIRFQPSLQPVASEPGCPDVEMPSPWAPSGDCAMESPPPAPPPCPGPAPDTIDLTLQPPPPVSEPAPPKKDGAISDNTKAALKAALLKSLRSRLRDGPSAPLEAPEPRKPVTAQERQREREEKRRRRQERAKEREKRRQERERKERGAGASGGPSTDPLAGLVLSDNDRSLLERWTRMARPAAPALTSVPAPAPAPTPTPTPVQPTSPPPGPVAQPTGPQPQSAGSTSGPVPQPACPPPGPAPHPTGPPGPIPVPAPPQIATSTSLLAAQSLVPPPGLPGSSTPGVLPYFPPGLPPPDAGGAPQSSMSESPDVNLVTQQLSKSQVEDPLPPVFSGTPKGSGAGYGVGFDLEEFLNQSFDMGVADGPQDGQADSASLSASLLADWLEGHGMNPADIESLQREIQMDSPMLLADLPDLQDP
Chain of NAD(+) hydrolase SARM1 (Homo sapiens) (Q6SZW1 whole entry, looked up, the tested form may be a part): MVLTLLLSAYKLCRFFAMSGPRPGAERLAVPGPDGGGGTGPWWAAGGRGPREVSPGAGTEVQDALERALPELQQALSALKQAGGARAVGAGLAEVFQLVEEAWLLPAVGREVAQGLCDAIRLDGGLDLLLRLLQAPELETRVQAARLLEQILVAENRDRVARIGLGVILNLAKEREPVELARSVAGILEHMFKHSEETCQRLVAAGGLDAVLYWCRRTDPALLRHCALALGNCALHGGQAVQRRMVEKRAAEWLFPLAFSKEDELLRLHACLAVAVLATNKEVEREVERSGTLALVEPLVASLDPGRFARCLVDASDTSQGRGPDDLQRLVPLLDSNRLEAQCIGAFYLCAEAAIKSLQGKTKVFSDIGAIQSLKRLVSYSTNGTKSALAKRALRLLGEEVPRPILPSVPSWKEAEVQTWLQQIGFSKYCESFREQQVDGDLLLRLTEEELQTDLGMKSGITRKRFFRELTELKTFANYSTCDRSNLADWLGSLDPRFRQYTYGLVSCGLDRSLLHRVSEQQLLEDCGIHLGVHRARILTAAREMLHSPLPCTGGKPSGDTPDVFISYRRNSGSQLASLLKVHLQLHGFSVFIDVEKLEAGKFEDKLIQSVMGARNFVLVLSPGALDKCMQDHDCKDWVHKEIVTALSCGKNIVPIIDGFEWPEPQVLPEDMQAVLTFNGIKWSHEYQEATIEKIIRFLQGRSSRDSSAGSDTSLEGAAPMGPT
Chain of 6-phosphogluconate dehydrogenase, decarboxylating (Homo sapiens) (P52209 whole entry, looked up): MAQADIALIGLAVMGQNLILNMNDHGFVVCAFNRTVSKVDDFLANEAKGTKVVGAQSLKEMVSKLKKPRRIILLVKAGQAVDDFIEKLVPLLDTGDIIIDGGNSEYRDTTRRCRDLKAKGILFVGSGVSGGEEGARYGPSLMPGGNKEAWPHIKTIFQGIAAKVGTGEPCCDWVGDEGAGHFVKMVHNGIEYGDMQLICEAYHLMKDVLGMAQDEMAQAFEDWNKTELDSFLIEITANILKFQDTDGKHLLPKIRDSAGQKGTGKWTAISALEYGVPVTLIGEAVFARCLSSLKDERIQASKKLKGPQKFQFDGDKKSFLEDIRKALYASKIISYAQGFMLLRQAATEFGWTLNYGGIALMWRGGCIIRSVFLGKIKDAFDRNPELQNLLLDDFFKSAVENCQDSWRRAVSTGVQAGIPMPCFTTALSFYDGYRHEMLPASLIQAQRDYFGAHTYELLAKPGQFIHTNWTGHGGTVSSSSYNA

In general, inhibition refers to the relative decrease from the control value, in per cent. Regarding `Oc1ccc(O)cc1`, the fluorescence ratio (interference) in experiment [1] is 1.1 (inactive). In addition, the nuclear beta-catenin stimulation in experiment [2] (at 10 µM) was 10.9% (inactive); in [2] (stimulation, at 2 µM), 14.4%. Moreover, the viability decrease in experiment [3] was 45.2% (inactive). The inhibition of viability in experiment [4] was -47.7% (inactive). Also, the viability decrease (inhibition) in [5] is 20.4% (inactive); in [6], -15% (inactive). Besides, the inhibition in experiment [7] was 10.8% (inactive). Besides, the red/green cell ratio (normalised) in experiment [8] is 1.14 (inactive). Further, the normalised cell number amounted to 1.14 in experiment [8] (setting [20]) and 1.29 in experiment [8] (setting [21]). Also, the fold change in [9] (setting [22]) was 0.97 (inactive) and 0.922 (inactive); in experiment [9] (setting [23]), 0.837 and 1.69. Moreover, the cell count in [9] (setting [24]) is 7800 and 7820; in [9] (setting [25]) it was 8040 and 8490. For the same compound, the outcome in [10] was inactive. Further, the remaining NAD in experiment [11] was 10 nM (inactive). Further, the luciferase signal in experiment [12] is 40 AU (inactive). For the same compound, the z-score in experiment [13] was -1.04 (inactive).

Consider `COc1ccc2cc([C@H](C)C(=O)O)ccc2c1`, for which the survival in [14] is 2.08 (inactive). In addition, the fluorescence ratio (interference) in [1] is 1 (inactive). For the same compound, in experiment [15], the insulin secretion stimulation is -0.7% (inactive). Also, the viability decrease in experiment [3] was -21% (inactive). Further, the tube area decrease in [16] was 16.3% (inactive). Moreover, the GLP1 secretion stimulation in experiment [17] is -1.7% (inactive). Further, in experiment [4], the inhibition of viability is -1.1% (inactive). Further, the figures for the viability decrease (inhibition) in experiment [5] and in experiment [6] were 30.2% (inactive) and -14.8% (inactive), respectively. The inhibition in [7] was -2.26% (inactive). For the same compound, the mean signal in experiment [18] is 264 (inactive). Besides, in experiment [8], the red/green cell ratio (normalised) is 1.07 (inactive). For the same compound, the normalised cell number in experiment [8] (setting [20]) amounted to 1.19; in experiment [8] (setting [21]), 1.27. Further, the compound was called inactive in experiment [10]. Also, the z-score in [19] (setting [26]) is 0.168 (inactive); in experiment [19] (setting [27]) it was -0.681; in experiment [13] it was 0.36 (inactive) and 0.18 (inactive) and 0.675 (inactive). In addition, the remaining NAD in experiment [11] is 10 nM (inactive). The luciferase signal in [12] is 36 AU (inactive).

Take `CC(C)(C)NCC(O)c1ccc(O)c(CO)c1` (configuration not stated): the survival in [14] was 26.5 (inactive). Further, the fluorescence ratio (interference) in experiment [1] is 1 (inactive). For the same compound, in experiment [15], the insulin secretion stimulation is 1.1% (inactive). In addition, in experiment [3], the viability decrease is -1.7% (inactive). Moreover, the tube area decrease in experiment [16] is -7.8% (inactive). The GLP1 secretion stimulation in experiment [17] was -1.8% (inactive). Further, the inhibition of viability in experiment [4] was -1.7% (active). Further, the viability decrease (inhibition) is -5.2% (inactive) in [5] and -10% (inactive) in experiment [6]. Besides, in experiment [7], the inhibition is 0.167% (inactive). Moreover, in experiment [18], the mean signal is 230 (inactive). In experiment [8], the red/green cell ratio (normalised) is 0.85 (inactive). The normalised cell number in experiment [8] (setting [20]) amounted to 1.18; in experiment [8] (setting [21]), 1. Besides, the call in experiment [10] was inactive. Also, the z-score in experiment [19] (setting [26]) was 0.679 (inactive) and -0.995 (inactive); in experiment [19] (setting [27]), 0.164 and -0.427; in experiment [13] it was 0.105 (inactive) and 0.825 (inactive) and 0.82 (inactive). For the same compound, the remaining NAD in experiment [11] is 10 nM (inactive). Moreover, the luciferase signal in [12] is 32 AU (inactive).

For the compound `CO[C@]1(NC(=O)CSC(F)F)C(=O)N2C(C(=O)O)=C(CSc3nnnn3CCO)CO[C@H]21`, in experiment [15], the insulin secretion stimulation is 0.75% (inactive). Further, the viability decrease in [3] was 11.4% (inactive). In addition, in experiment [16], the tube area decrease was 7.5% (inactive). Also, the GLP1 secretion stimulation in experiment [17] is 4% (inactive). In [4], the inhibition of viability was -0.4% (inactive). Further, the viability decrease (inhibition) was -2.1% (inactive) in [5] and -3.6% (inactive) in experiment [6].

As to `CCN(CC)CCOc1ccc(Cc2ccccc2)cc1`, the nuclear beta-catenin stimulation is 2.1% (inactive) in experiment [2] (at 10 µM) and 14.6% in experiment [2] (stimulation, at 2 µM). Further, the viability decrease in experiment [3] is 67.3% (active). Also, the inhibition of viability in [4] was 67.4% (active). For the same compound, the values for the viability decrease (inhibition) in [5] and in experiment [6] were 83.4% (active) and 55.9% (active), respectively. Besides, the fold change was 0.97 (inactive) in [9] (setting [22]) and 0.737 in [9] (setting [23]). The cell count in experiment [9] (setting [24]) turned out to be 8340; in experiment [9] (setting [25]), 8600. The z-score in [13] was -0.96 (inactive).
